Source: PubChem (National Center for Advancing Translational Sciences (NCATS))
The list is not random: actives were taken first. Their share in the collection is about 4.6%.
TRHR ag – agonists of human TRH receptor. P34981. TRHR cells, calcium flux fluo-8, FDSS agonist mode. activation, % at 2 µM. AID 493084. hit rate 0.18% among 360,000; further: 0% is about no effect
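Agonist-mode FDSS calcium read (Ex 480/Em 530, 1 s cycles) in 1536-well TRHR cells with fluo-8 dye, after 10-cycle baseline and 23 nL compound addition; TRH at EC20 (10 nM final) added afterwards for the enhancer phase.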
D1 potentiator – potentiators of human D1 dopamine receptor; HEK293 TREx D1 cells, calcium flux, dopamine EC20 potentiation; hit rate 0.036% among 360,000; P21728; AID 504651; potentiation, % at 10 µM; in the data active means potentiation above about 30%; further: 0% is about no effect
Target sequence (P21728 whole entry, looked up): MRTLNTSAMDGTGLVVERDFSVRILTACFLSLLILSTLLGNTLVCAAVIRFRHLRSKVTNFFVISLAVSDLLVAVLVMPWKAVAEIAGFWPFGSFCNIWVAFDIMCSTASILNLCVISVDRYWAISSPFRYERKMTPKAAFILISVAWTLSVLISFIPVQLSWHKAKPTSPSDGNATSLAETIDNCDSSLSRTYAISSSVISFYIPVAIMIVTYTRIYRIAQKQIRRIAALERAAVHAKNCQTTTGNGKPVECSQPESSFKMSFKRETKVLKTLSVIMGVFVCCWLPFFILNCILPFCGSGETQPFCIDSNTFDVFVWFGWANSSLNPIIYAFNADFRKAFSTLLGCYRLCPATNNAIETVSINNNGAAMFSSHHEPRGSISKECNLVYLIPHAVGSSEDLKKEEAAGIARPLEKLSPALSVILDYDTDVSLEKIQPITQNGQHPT
TRHR enhancer – allosterically enhances the human TRH receptor; enhancement, % at 2 µM; AID 493056; hit rate 0.66% among 360,000; TRHR cells, fluo-8 calcium fluorescence, EC20 TRH enhancement; in the data active means enhancement above about 30%; further: 0% is about no effect
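TRHR-expressing cells loaded with fluo-8 calcium dye were read kinetically (ex 480/em 530) during compound addition, then stimulated with an EC20 of TRH (10 nM final). Enhancement of the Gq-mediated intracellular calcium response was scored.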
D1 antag – blocks dopamine activation of the human D1 receptor; P21728; HEK293 TREx D1 cells, calcium flux, dopamine EC80; stronger effect = lower value; activity change, negative = inhibition, % at 10 µM; hit rate 3.2% among 360,000; in the data active means activity change below about -30%; further: on the % scale 0 is the no-effect control and ±100 the full control effect
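Tetracycline-induced HEK293 T-REx cells with force-coupled D1 receptor were loaded with a no-wash calcium dye. Compound was added after a 10 s baseline and read kinetically for 180 s; EC80 dopamine was then added and calcium flux followed another 180 s.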
D1 ag – human D1 receptor agonism; P21728; HEK293 T-REx D1 cells, calcium flux, agonist mode; activation, % at 2 µM; hit rate 1% among 360,000; further: 0% is about no effect
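Tetracycline-induced HEK293 TREx D1 cells, force-coupled to calcium signalling, were dye-loaded with a no-wash calcium kit. Compound was pin-added after a 10 s baseline. Fluorescence was read kinetically at 1 cycle/s for 180 s, with calcium rises flagged as agonism.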
Starred values were filed as active, the others as inactive; . = not tested or not shown; ! = not confirmed by another sample. Unless noted, no stated cut-off is given here; in the data, active means activation above about 30%; inactive means the rest.

SMILES	TRHR ag	D1 potentiator	TRHR enhancer	D1 antag	D1 ag
CCN1CCN(S(=O)(=O)c2ccc(Cl)c(C(=O)Nc3cc(Cl)ccc3N3CCOCC3)c2)CC1	0.1	-8.4	-9.9	-40.4*	4.5
CC(C)NC(=O)CCC(=O)N1Cc2ccccc2Oc2ncccc21	-1.4	-2.5	-3.9	-2.0	3.7
CCCN1C(=O)/C(=C/C=C2\N(CC)c3ccccc3C2(C)C)SC1=S	23.7	-2.0	1.3	-0.1	63.4*
N#Cc1c(NC(=S)NC(=O)c2ccccc2)sc2c1CCN(CCc1ccccc1)C2	10.8	-3.5	4.4	-5.3	48.0*
CCCCCN(C(=O)CCC(=O)OCCOc1ccc(OCC)cc1)c1c(N)n(CCCC)c(=O)[nH]c1=O	0.0	-1.6	8.1	-9.0	1.7
COc1cccc(C(=O)Nc2ccccc2OCc2cc(=O)n3cc(C)ccc3n2)c1	0.3	-1.1	-1.3	3.6	-1.8
O=C1CC(c2cccc(O)c2)Oc2ccccc21 (stereo unspecified)	0.0	-6.0	2.9	-31.6*	2.8
CCC(=O)N1CCc2cc(Br)cc(S(=O)(=O)CCC(=O)Nc3ccccc3C)c21	-0.5	0.8	11.2	0.8	0.5
COc1cccc(NC(=O)CN2C(=O)NC3(CCCc4ccccc43)C2=O)c1 (stereo unspecified)	0.0	1.4	-2.8	6.9	0.5
Cc1c(C(=O)Nc2ccccc2F)cnn1-c1ccccc1	-2.3	-1.4	-4.9	-1.0	8.0
Cc1ccc(NC(=O)CN2C(=O)CCc3cc(S(=O)(=O)N4CCCCC4)ccc32)cc1N(C)C	-0.4	0.1	2.5	6.4	-1.5
CCN(Cc1ccccc1)C(=O)c1cccc(S(=O)(=O)N2CCN(c3ccc(F)cc3)CC2)c1	-0.3	-3.5	11.2	-63.3*	5.3
COc1ccc(OC)c(NC(=O)Nc2cccc(OCc3cc(=O)n4cc(C)ccc4n3)c2)c1	-0.1	0.2	23.7	-3.6	-0.2
Cc1cc(C(=O)NCCc2ccccc2)ccc1[N+](=O)[O-]	-0.6	-5.9	9.0	-17.1	1.7
CCCN(CCC)CCCNC(=O)C1CCN(S(=O)(=O)CC)CC1	0.6	-1.8	3.2	12.2	0.5
CC(C)(C)OC(=O)NCC12C=CC(O1)C1C(=O)N(Cc3ccccc3)C(=O)C12 (stereo unspecified)	0.0	3.5	0.5	-33.4*	18.2
Cc1ccc(Sc2cc(C(=O)NCCCN(C)C)c3ccccc3n2)cc1	-1.7	-2.1	-1.4	-10.3	34.0*
CCCN1C(=O)/C(=C/c2c(N3CCNC(=O)C3CC(=O)OCC)nc3c(C)cccn3c2=O)SC1=S (stereo unspecified)	67.6*	-1.4	6.0	-18.7	216.1*
COc1ccc(OCCNC2CCCC2)cc1	0.5	8.6	0.5	-6.4	2.7
Cc1ccccc1-c1noc(-c2ccc(NCC3CCCO3)c([N+](=O)[O-])c2)n1 (stereo unspecified)	0.4	-0.5	-2.6	0.8	1.8
COC(=O)c1cc2oc(C)cc2n1Cc1cccc(Cl)c1	-0.3	-3.8	-2.3	19.3	2.2
COc1ccc(-c2noc(-c3ccc(NC4CCCC4)c([N+](=O)[O-])c3)n2)cc1	-0.1	-4.0	-7.7	-0.7	8.1
COc1ccccc1C(=O)Nc1ccccc1N1CCN(S(C)(=O)=O)CC1	-4.4	-6.7	-1.8	-36.9*	18.1
O=C1CSC(c2ccc(Cl)cc2Cl)N1c1ccccn1 (stereo unspecified)	-1.3	30.0*	-9.1	-0.2	1.1
COc1ccc(N2CCN(C(=O)C3CCN(S(=O)(=O)c4cccc5nonc45)CC3)CC2)cc1	-0.4	-1.6	3.8	-11.0	5.1
SMILES	TRHR ag	D1 potentiator	TRHR enhancer	D1 antag	D1 ag
Cc1cccn2c(=O)c(/C=C(\C#N)S(=O)(=O)c3ccccc3)c(N3CCC(C(N)=O)CC3)nc12	0.2	7.0	-8.4	-5.8	-0.6
CCc1ccc(NC(=O)Cn2c(=O)n(-c3cc(C)cc(C)c3)c(=O)c3oc4ccccc4c32)cc1	0.5	-1.1	0.1	4.6	-0.1
CCOC(=O)c1sc2ccccc2c1OC(=O)c1ccccc1	0.5	3.5	-0.6	4.2	9.0
COc1cccc(-c2nc(CS(=O)(=O)CC(=O)Nc3c(C)cc(C)cc3C)c(C)o2)c1	1.2	-4.2	-10.1	-4.9	3.1
CC(C)OCCCNC(=O)c1cc2c(-c3ccc(Cl)cc3)nn(C)c2s1	0.6	-2.8	-4.6	-2.2	5.5
CCCc1ccc(C(C)NC(=S)NC2CCCCC2)cc1 (stereo unspecified)	3.1	0.4	-4.8	-5.5	36.5*
CCOC(=O)c1ccc(NC(=S)NCc2ccccc2)cc1	0.6	-16.9	-0.7	-56.0*	21.7
CCCCCCn1c(O)c(/C=C2\C=NN=C2c2ccccc2)sc1=S	-0.7	-0.2	32.6*	10.9	2.6
CCOC(=O)c1sc(NC(C)=O)cc1C	1.4	-13.6	4.3	3.0	-0.4
Cn1c(=O)n(C)c2cc([N+](=O)[O-])c(N3CCN(C(=O)c4ccc(Cl)cc4)CC3)cc21	0.1	-1.2	-1.4	-56.9*	1.8
CSc1ccc(CN2CCC(CO)(CCOc3ccccc3)CC2)cc1	1.9	-7.8	-0.4	5.4	40.9*
Cc1cccc(OC(C)C(=O)Nc2ncn[nH]2)c1 (stereo unspecified)	0.0	-3.5	-4.5	0.4	1.4
O=C(Nc1ccc(Cl)cc1)Nc1nc(-c2sccc2Br)cs1	0.2	-2.2	2.1	1.2	2.4
O=C(NC1CCCCC1)N(Cc1nc2ccccc2c(=O)[nH]1)C1CCCCC1	1.0	8.8	-5.2	-3.2	0.5
Cc1ccc2c(C)c(C(=O)N(Cc3ccc(N(C)C)cc3)Cc3ccco3)oc2c1C	-0.3	1.2	2.1	13.3	2.2
O=C(Nc1ccc(Cl)cc1)Nc1nc(-c2ccccc2O)cs1	1.4	-7.7	-7.0	-37.5*	23.7
CC(=O)Oc1ccc2c(c1)Oc1cc(OC(C)=O)ccc1C21OC(=O)c2ccccc21	105.6*	-1.2	-19.5	4.3	833.5*
Cc1ccc(NC(=S)NCC2CCN(C(C)c3ccccc3)C2)cc1C (stereo unspecified)	-0.3	-5.6	3.8	-63.3*	10.2
Cc1ccc(SCc2cc(=O)[nH]c(SCC(=O)Nc3cc(Cl)ccc3Cl)n2)cc1	0.0	6.6	6.3	-34.2*	-3.1
O=C(NC1CCCc2c1cnn2-c1ccccc1F)c1ccccn1 (stereo unspecified)	-0.7	-3.1	4.5	-37.9*	10.5
